According to PubChem BioAssay (NCI):
This is part of a sample that, as a whole, favours compounds with a hit. Of some 83,000 tested, about 20% had one in any assay.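 Compound tested at a single concentration for 48 hours in 96-well plates; a percent growth value below 10 was scored as active.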 A number with no mark means an inactive call. Active and inactive are the calls of the source.

Experiments:
Assay in all cases: NCI-60 one-dose screen, 48 h (100 = growth as untreated, 0 = no growth, -100 = all killed)
Details in all cases: 10 µM unless noted
SK-MEL-2 melanoma = tested on: SK-MEL-2 melanoma
EKVX NSCLC = tested on: EKVX NSCLC
SN12C renal = tested on: SN12C renal
UO-31 renal = tested on: UO-31 renal
TK-10 renal = tested on: TK-10 renal
ACHN renal = tested on: ACHN renal
CAKI-1 renal = tested on: CAKI-1 renal
A498 renal = tested on: A498 renal
CCRF-CEM leukemia = tested on: CCRF-CEM leukemia
MOLT-4 leukemia = tested on: MOLT-4 leukemia

Row | SMILES | growth (SK-MEL-2 melanoma) | growth (EKVX NSCLC) | growth (SN12C renal) | growth (UO-31 renal) | growth (TK-10 renal) | growth (ACHN renal) | growth (CAKI-1 renal) | growth (A498 renal) | growth (CCRF-CEM leukemia) | growth (MOLT-4 leukemia)
1 | CCCCCCNC(=O)Oc1ccc(/C(=C(/C)c2ccc(Cl)cc2)c2ccc(OCCN3CCCCCC3)cc2)cc1 | 108% | 76.8% | 70% | 51.8% | 95.8% | 87.3% | 64.9% | 74.5% | 46.2% | 33.3%
2 | Brc1ccc(-c2cc(-c3ccc4c(c3)OC=CO4)n[nH]2)s1 | 97.3% | 74.6% | 99.1% | 87.7% | 149% | 97.7% | 62.9% | 90.7% | 79.4% | 72.6%
3 | CCn1c2ccc(/C=N/N(C)S(=O)(=O)CCN(C)C)cc2c2cc(/C=N/N(C)S(=O)(=O)CCN(C)C)ccc21 | 107% | 94.7% | 33.3% | 47.5% | 142% | 70.2% | 48.1% | 85.3% | 19.4% | 15.1%
4 | COc1ccccc1N1CCN(C2=C(Cl)C(=O)c3ncccc3C2=O)CC1 | 95.5% | 98.2% | 88.3% | 44.5% | 148% | 45.7% | 63.6% | 115% | 11.5% | 38.3%
5 | CN1CCN(c2ccc(Nc3nc(NCCCNS(=O)(=O)c4ccc(C(F)(F)F)cc4)c4sccc4n3)cc2)CC1 | -91% (active) | 0.826% (active) | -60.2% (active) | -85% (active) | -34.4% (active) | -74.3% (active) | -76.9% (active) | -87% (active) | 6.25% (active) | 0.188% (active)
6 | CCCCc1nc2c(N)nc3ccccc3c2n1Cc1cccc(CN)c1 | 79.4% | 77% | 68.9% | 70.5% | 89.9% | 65% | 14.2% | 16.3% | 23.9% | 33.9%
7 | CCN(CC)c1ccc(/C=N/NC(=O)c2ccc(S(N)(=O)=O)cc2)c(O)c1 | 47.2% | 15.9% | 28.3% | 7.5% (active) | 37.4% | 14.8% | 22.1% | 24% | 9.4% (active) | 11.2%
8 | CN(C)CCCOc1ccc(C(=C(c2ccccc2)C2CCCC2)c2ccc(OCCCN(C)C)cc2)cc1 | -94.3% (active) | -82.2% (active) | -82.2% (active) | -96.8% (active) | -93% (active) | -94.5% (active) | -79.3% (active) | -82.4% (active) | -35.2% (active) | -58% (active)
9 | C[C@H]1OCC2(CCN(c3cnc(C(=O)Nc4cc(F)cc5cccnc45)cn3)CC2)[C@H]1N | 101% | 77.2% | 46.5% | 38.9% | 82.2% | 33.7% | 40.9% | 65.2% | 15.6% | 16.8%
10 | CC(C)NC(=O)c1cc(-c2ccc(NC(=O)Nc3ccc(F)c(C(F)(F)F)c3)cc2)nc2cccnc12 | 107% | 95.3% | 98.4% | 92.3% | 96.6% | 90.5% | 97.7% | 89.7% | 90.2% | 117%
11 | N#C/C(=C\c1ccc(-c2ccc(Cl)cc2)o1)C(=O)Nc1ncc(Cc2ccc(Br)cc2)s1 | 83.1% | 19.6% | -29.9% (active) | 52.9% | -35.6% (active) | -34.6% (active) | -7.28% (active) | -25.5% (active) | 34.8% | 55.8%
12 | CCOC(=O)c1c(N)c(C#N)cn1Cc1ccc(Cl)cc1Cl | 94.2% | 81.8% | 81.2% | 59.9% | 69.8% | 87.4% | 62.4% | 73.5% | 84.6% | 65.1%
